# Laboratory results: ChEMBL document CHEMBL3988442, “University of Dundee, Small-Polar-MMV Screening Library” (2021)
# About 13,000 (27%) of roughly 48,000 compounds showed an effect of 50% or more. This is one part of the list.
# Tested on: Wolbachia pipientis
# Assay: Anti-Wolbachia Cell-Based Screen
# Format: functional
# Design: scale not given: in the data most compounds retested in dose-response had high values
# Details: 5 µM
row,Compound,Percent Effect [%]
1,CCS(=O)(=O)NCCNc1cc(-n2cccc2)ncn1,9.537
2,Cc1noc2nc(C3CCN(Cc4ccncc4)CC3)cc(C(F)F)c12,-5.85
3,Cc1nccnc1CN1CCC2(CCCN(C3CCOCC3)C2=O)C1 (stereo not given),1.539
4,Cc1cnn(CC2CCCN2Cc2nccn2C)c1 (stereo not given),-1.089
5,CCOC(=O)C1CCCCN1Cc1c[nH]nc1-c1cc2ccccc2o1 (stereo not given),10.01
6,CNC(=O)N1CC[C@@H]2CN(CCc3cccc(OC)c3)S(=O)(=O)[C@@H]2CC1,-2.748
7,CNC(=O)C(C)(C)NC(=O)c1cc(COc2cccc(C(C)=O)c2)[nH]n1,5.939
8,Cc1nnc(CN2CCN(C)C3(CCC(=O)N(CCO)CC3)C2)s1 (stereo not given),5.792
9,Cc1cc(C2CCCN(C(=O)COc3cc(F)ccc3F)C2)n[nH]1 (stereo not given),-12.04
10,Cc1cnc(C(=O)N2CCCCC2c2nc(C)cs2)cn1 (stereo not given),81.82
11,O[C@@H]1CN(CC2CC2)CC[C@H]1N1CCN(c2ccccc2F)CC1,4.313
12,CCN(CC(C)C#N)C(=O)CNc1cc(Cl)ccc1C(N)=O (stereo not given),109.4
13,NC(=O)CN1CCC(C(=O)N2CCCC(OCc3cccnc3)C2)CC1 (stereo not given),-8.18
14,O=C(c1ccc(CN2CC(n3cccn3)C2)cc1)N1CCCC1,6.953
15,CCN1CCN(C[C@@H]2CN(Cc3cnc(C(C)C)nc3)C[C@@H]2CO)CC1,-21.09
16,CC(=O)NC(C)C(=O)N(Cc1ccc(C)c(C)c1)C1CC1 (stereo not given),-3.122
17,CCc1cnc(CN2CCCC(c3cc(C)[nH]n3)C2)o1 (stereo not given),-1.395
18,O=C(CCOc1cccc(F)c1)N1CCCC(n2cccn2)C1 (stereo not given),114
19,COCc1cccc(NC(C)C(=O)N(C)Cc2cccc(F)c2)c1 (stereo not given),-0.4154
20,CNS(=O)(=O)c1ccc(C(=O)N2CCCC2c2ccncc2)o1 (stereo not given),101.5

row,Compound,Percent Effect [%]
1,C[C@@H](NC(=O)c1ccc(Cl)cc1)c1onc(-c2cccnc2)c1C(=O)O.Cl,-10.74
2,Cc1ccc(SCC(=O)NS(=O)(=O)c2ccc3c(c2)OCCO3)cc1,-12.07
3,Cc1nc(N)cc(C2CCN2CCC(N)=O)n1 (stereo not given),67.17
4,CC(C)(C)OC(=O)N1CCCc2ccc(NCc3cc[nH]c3)cc21,-2.534
5,CC(=O)N(C)CC(=O)Nc1cnc(-n2ccnc2)nc1,3.406
6,Cl.O=C(Nc1cccc(C(=O)OCC2CCCN2)c1)c1ccoc1 (stereo not given),-16.18
7,Cc1noc(C)c1CN1CCc2cnn(C)c2C1COCC1CC1.O=C(O)C(F)(F)F.O=C(O)C(F)(F)F (stereo not given),-11.43
8,Cc1ncsc1CN1Cc2cn(C)nc2C(COCC2CC2)C1.O=C(O)C(F)(F)F.O=C(O)C(F)(F)F (stereo not given),13.37
9,CC(C)(C)c1coc([C@@H]2COCCN2Cc2ncc[nH]2)n1,-0.9304
10,CCn1cncc1Cn1cccc(C(F)(F)F)c1=O,2.585
11,CCn1nc(C)cc1C(=O)N1CC[C@H](OC)[C@H]2CN(CC3CC3)C[C@H]21.O=C(O)C(F)(F)F,3.94
12,Fc1cccc2ncnc(NCCCc3ccncc3)c12,-47.88
13,N#Cc1ccc(N2CCC3(CCC(=O)N3Cc3cccnc3)CC2)nc1.O=C(O)C(F)(F)F.O=C(O)C(F)(F)F,109.7
14,CC(NC(=O)Nc1nncs1)C(=O)NC1CCCC1 (stereo not given),12.84
15,O=C(NCc1ccoc1)NC1CCN(c2ncccn2)CC1,15.54
16,CN(CCCc1cnn(C)c1)C(=O)C1CCCN(C2CCCC2)C1 (stereo not given),-4.141
17,O=C(NCCSC1CCCC1)c1cc(Cl)ccn1,3.584
18,Cc1noc(C)c1CCC(=O)NC(C)c1nnc2n1CCCCC2 (stereo not given),-4.207
19,Cc1cc(-c2ccc(=O)n(C3CCN(S(=O)(=O)N(C)C)CC3)n2)c(C)o1,95.62
20,CCOCCCC(=O)Nc1[nH]nc(-c2ccncc2)c1C,17.32

row,Compound,Percent Effect [%]
1,CCNC(=O)Nc1ccc2c(ccn2CC(=O)N(CC)CC)c1,-5.513
2,COc1ccc2c(c1)CC(C(=O)N(C)Cc1noc3c1CCCC3)CO2 (stereo not given),-16.58
3,CN(C)C(=O)N1CCN(Cc2cnc(-c3ccsc3)s2)CC1,-2.871
4,CS(=O)(=O)N1CCN(C(=O)c2[nH]c3ccc(Cl)cc3c2Cl)CC1,-22.4
5,COc1ncccc1CN1C[C@@H]2C[C@@H](C(=O)NCC3CC3)N(C)[C@@H]2C1,96.26
6,Cc1cnccc1CN1CC[C@@](C)(O)[C@H](Oc2cccc(F)c2)C1,113.3
7,O=C(CCc1cscn1)N1CCCC1c1noc(C2CC2)n1 (stereo not given),2.466
8,COCc1nnc(-c2cccc(C(=O)N(C)CC(C)(C)C)c2)o1,1.349
9,Cc1cccc(N2N=C(C(=O)NC(C)Cc3ccco3)CCC2=O)c1 (stereo not given),19.33
10,CCSCc1nc(O)c2nnn(C3CCN(Cc4ccoc4)CC3)c2n1,124.7
11,CC(C)n1nc(CN2CCOCC2)c2c1CN(Cc1ccsc1)C2.O=C(O)C(F)(F)F.O=C(O)C(F)(F)F,-3.193
12,Cc1cc(C)n(C2CCN(Cc3c(-c4cc(C)on4)nn(C)c3Cl)C2)n1 (stereo not given),0.03188
13,COc1c(CNC(c2nccn2C)C(C)C)c(C)nn1C (stereo not given),-4.434
14,O=C(c1ccc[nH]1)N1CCc2nnc(Cn3cccn3)n2CC1,121.3
15,Cc1sc2nc(CCN)nc(N3CCS(=O)(=O)CC3)c2c1C,5.115
16,CCOc1cc(CNCCCn2ccnc2)cc(Cl)c1OC,-2.323
17,CNC(=O)CN1CCOCC2(CCCN(CCc3ccccc3)C2)C1.O=C(O)C(F)(F)F.O=C(O)C(F)(F)F (stereo not given),95.77
18,COc1ccc(CC(=O)N2CCC(Nc3ccc(C)nn3)CC2)cc1,95.7
19,O=C(c1ncn2c1CNS(=O)(=O)c1ccccc1-2)N1CCOCC1,-11.97
20,CNC(=O)NC1CC2(CCNCC2)c2ccc(C)cc21 (stereo not given),2.029
